In PubChem BioAssay (NCATS):
Records with an inconclusive call do not appear. Unless noted, calls follow the shape of the dose curve; as a rule, active = well fitted curve in either direction with a large enough effect (not every such curve was filed as active); inconclusive = small, poorly fitted or top-dose-only effect, or another doubt; inactive = flat fitted curve, though single readings scatter.

Legend:
[1] = AP1 Signaling Pathway (AID 357); conditions: ME-180 AP-1-bla reporter, EGF-induced, beta-lactamase ratio, 5 h; at 17.2 µM (top of the series) unless noted;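 also: ME-180 reporter cells stimulated with EGF at its EC50 level; % is scaled to controls: 0 for no effect and ±100 for the full control effect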
How it was run: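 A ratiometric CCF4 readout (405 nm excitation; 460 and 530 nm emission) quantified AP-1-driven beta-lactamase in ME-180 cells after 5 h with compound and EC50 EGF; AC50 values were derived for activators and inhibitors.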

[2] = NFAT Signaling Pathway (AID 444); conditions: Jurkat NFAT-bla M1, carbachol, beta-lactamase ratio, 5 h; at 17.2 µM (top of the series) unless noted;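 also: carbachol stimulus at about its EC50 of 1 µM final; % is scaled to controls: 0 for no effect and ±100 for the full control effect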
How it was run: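 Read-out: CCF4 FRET ratio (460 nm/530 nm) after 1 h RT dye loading, used for %activity and AC50 from titration series. Cells: Jurkat NFAT-β-lactamase/M1 line, treated with compound plus 1 uM carbachol for 5 h, 37 °C.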

[3] = Stat Signaling Pathway (AID 446); conditions: ME-180 (cervical carcinoma) SIE beta-lactamase reporter, IL-6 stimulated, 5 h; at 17.2 µM (top of the series) unless noted;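 also: ME-180 cervical cancer cells given 40 pM IL-6 alongside compound; SIE-controlled beta-lactamase reporter measured as 460/530 nm FRET emission ratio; % is scaled to controls: 0 for no effect and ±100 for the full control effect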
How it was run: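 FRET read-out (405 nm excitation, 460/530 nm emission) of a beta-lactamase reporter under a STAT-inducible element in ME-180 cervical carcinoma cells. Cells with compound receive 40 pM IL-6 for 5 h. Values are normalised to AC90 stimulation and AC90 JAK-inhibitor controls.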

[4] = biological target: Glucocorticoid receptor (Homo sapiens) (UniProt P04150); test: GR-GFP Redistribution (AID 450;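 active = compounds whose dose series gives a full or clear partial fitted curve of increased nuclear translocation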; also: potency is read from the fitted curve at half-maximal effect)
Chain of Glucocorticoid receptor (Homo sapiens) (P04150 whole entry, looked up): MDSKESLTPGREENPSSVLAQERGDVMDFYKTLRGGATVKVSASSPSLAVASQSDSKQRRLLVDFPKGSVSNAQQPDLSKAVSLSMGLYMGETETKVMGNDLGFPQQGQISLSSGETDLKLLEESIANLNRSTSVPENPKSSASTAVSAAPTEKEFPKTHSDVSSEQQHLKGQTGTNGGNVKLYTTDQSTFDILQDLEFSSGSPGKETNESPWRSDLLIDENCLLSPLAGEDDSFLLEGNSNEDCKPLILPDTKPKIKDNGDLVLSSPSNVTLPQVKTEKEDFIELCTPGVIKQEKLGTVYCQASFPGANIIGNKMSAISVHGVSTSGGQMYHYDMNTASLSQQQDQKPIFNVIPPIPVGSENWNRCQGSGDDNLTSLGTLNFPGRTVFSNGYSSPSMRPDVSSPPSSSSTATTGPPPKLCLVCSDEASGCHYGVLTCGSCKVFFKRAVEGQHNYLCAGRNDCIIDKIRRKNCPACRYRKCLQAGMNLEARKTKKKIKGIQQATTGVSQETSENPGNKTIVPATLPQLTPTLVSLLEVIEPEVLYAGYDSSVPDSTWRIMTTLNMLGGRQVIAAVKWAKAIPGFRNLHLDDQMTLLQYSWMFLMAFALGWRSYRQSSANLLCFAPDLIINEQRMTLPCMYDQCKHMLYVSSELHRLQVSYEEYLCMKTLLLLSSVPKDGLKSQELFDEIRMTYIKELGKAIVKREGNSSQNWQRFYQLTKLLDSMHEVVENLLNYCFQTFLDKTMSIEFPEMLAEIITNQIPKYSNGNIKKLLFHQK

CC1CN(C2CCN(S(=O)(=O)c3ccccc3)CC2)CC(C)O1 (stereo not given)
inactive: activity change, negative = inhibition [1] 2.07% | activity change, negative = inhibition [2] -20.4% | activity, negative = inhibition [3] 2.46% | Potency [4] > 20.6 µM

CC(C)c1nc(N2CCOCC2)c(C#N)c2c1CCC2
inactive: activity change, negative = inhibition [1] -24.1% | activity change, negative = inhibition [2] -23.6% | activity, negative = inhibition [3] -8.37% | Potency [4] > 20.6 µM

CCCc1cc(=O)oc2c(CN3CCCC3)c(O)ccc12
inactive: activity change, negative = inhibition [1] -13.6% | activity change, negative = inhibition [2] 8.87% | activity, negative = inhibition [3] 2.68% | Potency [4] > 20.6 µM

Cc1nc(NS(=O)(=O)c2ccccc2)sc1NC(=O)OC(C)C
inactive: activity change, negative = inhibition [1] 3.92% | activity change, negative = inhibition [2] -1.13% | activity, negative = inhibition [3] 3.96% | Potency [4] > 20.6 µM

C[n+]1cccc(CNC(=O)/C=N/O)c1
inactive: activity change, negative = inhibition [1] -0.78% | activity change, negative = inhibition [2] 2.4% | activity, negative = inhibition [3] 7.83% | Potency [4] > 20.6 µM

CCOC(=O)C1=C(C)OC(N)=C(C#N)C1c1cc2ccccc2nc1N1CCCCC1 (stereo not given)
inactive: activity change, negative = inhibition [1] -11.2% | activity change, negative = inhibition [2] -20.1% | activity, negative = inhibition [3] 13.8% | Potency [4] > 20.6 µM

Cc1cc2nncn2c(Cc2ccccc2)n1
inactive: activity change, negative = inhibition [1] -3.42% | activity change, negative = inhibition [2] -3.53% | activity, negative = inhibition [3] -8.81% | Potency [4] > 20.6 µM

CCCCCOC(=O)C(C)c1c(C)[nH]c(=S)[nH]c1=O (stereo not given)
inactive: activity change, negative = inhibition [1] 7.28% | activity change, negative = inhibition [2] 6.16% | activity, negative = inhibition [3] -4.24% | Potency [4] > 20.6 µM

C=C(C)CSc1nc(N)c2c3c(sc2n1)CCC3
inactive: activity change, negative = inhibition [1] -27.1% | activity change, negative = inhibition [2] -3.51% | activity, negative = inhibition [3] 4.14% | Potency [4] > 20.6 µM

COc1nnnc2c1sc1nc(N3CCOCC3)c3c(c12)CC(C)(C)OC3
inactive: activity change, negative = inhibition [1] -3.49% | activity change, negative = inhibition [2] -9.1% | activity, negative = inhibition [3] -7.42% | Potency [4] > 20.6 µM

COc1ccc(-n2c(=O)c3c4c(sc3n3c(C)nnc23)CC(C)CC4)cc1 (stereo not given)
inactive: activity change, negative = inhibition [1] -0.998% | activity change, negative = inhibition [2] -0.396% | activity, negative = inhibition [3] 10.9% | Potency [4] > 20.6 µM

CN1C(=O)CC(N2CCN(c3ccc(Cl)c(Cl)c3)CC2)C1=O (stereo not given)
inactive: activity change, negative = inhibition [1] 17.6% | activity change, negative = inhibition [2] 16.8% | activity, negative = inhibition [3] 0.709% | Potency [4] > 20.6 µM

O=C(OCCN1CCOCC1)c1ccc2c(c1)OCCO2
inactive: activity change, negative = inhibition [1] -10% | activity change, negative = inhibition [2] 19.9% | activity, negative = inhibition [3] 6.54% | Potency [4] > 20.6 µM

O=C(Nc1ccccc1C(=O)NCCCn1ccnc1)c1ccccc1
inactive: activity change, negative = inhibition [1] 1.7% | activity change, negative = inhibition [2] 5.76% | activity, negative = inhibition [3] 3.12% | Potency [4] > 20.6 µM

NC(=O)C1CCN(C2OC(=O)c3ccccc32)CC1 (stereo not given)
inactive: activity change, negative = inhibition [1] 2.97% | activity change, negative = inhibition [2] 1.22% | activity, negative = inhibition [3] 10.3% | Potency [4] > 20.6 µM

Cc1ccc(N2C(=O)CC3(CC4C=CC3C4)C2=O)cc1 (stereo not given)
inactive: activity change, negative = inhibition [1] 28.9% | activity change, negative = inhibition [2] 4.88% | activity, negative = inhibition [3] 14% | Potency [4] > 20.6 µM

CN(C)CC(O)COc1cccc(OCC(O)CN(C)C)c1 (stereo not given)
inactive: activity change, negative = inhibition [1] 1.26% | activity change, negative = inhibition [2] -0.493% | activity, negative = inhibition [3] 3.74% | Potency [4] > 20.6 µM

COc1ccc2c(c1)c(C(=O)CN1CCOCC1)c(C)n2C
inactive: activity change, negative = inhibition [1] 12% | activity change, negative = inhibition [2] 0.787% | activity, negative = inhibition [3] 10.6% | Potency [4] > 20.6 µM

O=C(NCCOCCOCCNC(=O)c1cccnc1)c1cccnc1
inactive: activity change, negative = inhibition [1] -1.69% | activity change, negative = inhibition [2] -1.99% | activity, negative = inhibition [3] 3.22% | Potency [4] > 20.6 µM

COc1ccc(C2C(C#N)=C(C)NC3=C2C(=O)c2ccccc23)cc1 (stereo not given)
inactive: activity change, negative = inhibition [1] -6.13% | activity change, negative = inhibition [2] -27.8% | activity, negative = inhibition [3] -7.06% | Potency [4] > 20.6 µM

COc1ccc(C2=Nn3c(nnc3-c3cccnc3)SC2)cc1OC
inactive: activity change, negative = inhibition [1] -11.2% | activity change, negative = inhibition [2] -23% | activity, negative = inhibition [3] -17.6% | Potency [4] > 20.6 µM

C=CCOc1nc2c(c(=O)n(C)c(=O)n2C)n1Cc1ccc(Cl)cc1Cl
inactive: activity change, negative = inhibition [1] 4.26% | activity change, negative = inhibition [2] -9.88% | activity, negative = inhibition [3] -16.6% | Potency [4] > 20.6 µM

Cn1c(=O)c2c3c(sc2n2c(SCC(N)=O)nnc12)CC(C(C)(C)C)CC3 (stereo not given)
inactive: activity change, negative = inhibition [1] -9.72% | activity change, negative = inhibition [2] 19.6% | activity, negative = inhibition [3] 14% | Potency [4] > 20.6 µM

COc1ccc(CSc2nnc(C)n2N)cc1Br
inactive: activity change, negative = inhibition [1] -1.02% | activity change, negative = inhibition [2] -3.73% | activity, negative = inhibition [3] 8.37% | Potency [4] > 20.6 µM

O=C(CC(c1ccc(F)cc1)c1ccco1)N1CCCC1 (stereo not given)
inactive: activity change, negative = inhibition [1] -6.27% | activity change, negative = inhibition [2] -22.2% | activity, negative = inhibition [3] -1.51% | Potency [4] > 20.6 µM
